NOD2 RIPK2 PPI = NOD2-RIPK2 protein interaction inhibition | O43353 | CHO BLA complementation NOD2-RIPK2, CCF4 ratio | inhibition, % at 4.98 µM | actives 0.38% (n = 360,000) | AID 624267; in the data active means inhibition above about 21%
TLR4 MyD88 comp = TLR4-MyD88 interaction inhibition in cells | O00206+Q99836 | HeLa CL3-4 TLR4/MyD88 BLA complementation, FRET ratio | inhibition, % at 8.4 µM | actives 0.18% (n = 200,000) | AID 861; in the data active means inhibition above about 25%
Target sequence (O00206 whole entry, looked up): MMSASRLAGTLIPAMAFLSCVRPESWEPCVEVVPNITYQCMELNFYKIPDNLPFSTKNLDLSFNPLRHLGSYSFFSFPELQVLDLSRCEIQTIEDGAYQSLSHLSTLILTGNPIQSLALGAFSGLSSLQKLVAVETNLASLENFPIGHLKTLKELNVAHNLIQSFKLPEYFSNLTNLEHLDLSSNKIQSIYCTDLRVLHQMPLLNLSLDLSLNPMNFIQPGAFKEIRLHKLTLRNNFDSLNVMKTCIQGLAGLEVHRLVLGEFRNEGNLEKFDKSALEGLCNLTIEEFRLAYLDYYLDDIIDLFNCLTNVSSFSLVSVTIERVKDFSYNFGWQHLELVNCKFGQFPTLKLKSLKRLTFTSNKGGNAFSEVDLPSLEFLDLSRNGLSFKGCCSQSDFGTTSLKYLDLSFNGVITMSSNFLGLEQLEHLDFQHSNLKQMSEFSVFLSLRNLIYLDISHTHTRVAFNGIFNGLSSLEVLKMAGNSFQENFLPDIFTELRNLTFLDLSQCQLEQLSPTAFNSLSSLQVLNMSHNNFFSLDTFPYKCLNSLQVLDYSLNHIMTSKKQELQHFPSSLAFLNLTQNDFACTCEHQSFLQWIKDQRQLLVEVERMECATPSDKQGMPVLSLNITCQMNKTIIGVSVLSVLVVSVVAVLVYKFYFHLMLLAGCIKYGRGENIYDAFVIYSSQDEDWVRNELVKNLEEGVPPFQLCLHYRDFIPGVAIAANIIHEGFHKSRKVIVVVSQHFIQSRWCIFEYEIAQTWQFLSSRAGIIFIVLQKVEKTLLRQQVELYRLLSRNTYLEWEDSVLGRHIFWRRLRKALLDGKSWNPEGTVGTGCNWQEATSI
Target sequence (Q99836 whole entry, looked up): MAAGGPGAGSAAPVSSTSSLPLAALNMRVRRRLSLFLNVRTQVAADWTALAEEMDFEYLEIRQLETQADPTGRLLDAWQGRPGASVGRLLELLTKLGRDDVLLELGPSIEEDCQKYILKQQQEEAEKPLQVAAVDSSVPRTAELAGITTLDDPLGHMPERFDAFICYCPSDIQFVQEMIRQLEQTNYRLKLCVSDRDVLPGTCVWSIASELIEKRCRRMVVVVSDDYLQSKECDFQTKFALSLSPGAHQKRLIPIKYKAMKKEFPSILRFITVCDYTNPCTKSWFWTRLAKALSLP
TLR9-MyD88 block = inhibitors of human TLR9-MyD88 binding. CHO BLA complementation TLR9-MyD88, CCF4 FRET ratio. inhibition, % at 4.98 µM. actives 0.21% (n = 340,000). AID 504734;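 active means inhibition above the mean over all tested compounds plus 3 SD, cut at about 21% in these data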
Myeloid diff MLP = myeloid differentiation induction | ER-HoxA9 myeloid progenitors, lysozyme-GFP differentiation, flow cytometry | actives 1% (n = 360,000) | AID 624256 | calls only at 10 µM;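 active means normalized GFP-positive differentiation at or above the plate's own cutoff, the solvent-only control mean plus 3 SD; inconclusive means no clear call, values can overlap the other calls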;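 further: cells exposed to compound for four days before flow analysis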
Myeloid diff = myeloid differentiation induction | shares compounds with Myeloid diff MLP | ER-HoxA9 myeloid progenitors, GFP/Mac1 double-positive flow | calls only | actives 2% (n = 2,300) | AID 651706;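 active means share of green or green-and-red cells above 9 and 9% in run 1 or 4 and 3% in run 2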
GFP autofluor = compound fluorescence in myeloid differentiation counter-screen. ER-HoxA9 myeloid progenitors, no estrogen, GFP autofluorescence flow cytometry; vehicle wells 0%, positive control 100%. actives 7.4% (n = 2,300). shares compounds with Myeloid diff MLP. fluorescence response, % (test concentration not listed);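 active means over 5% cells positive for green fluorescent reporter, or over 2% positive for both it and APC stain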
Of the large screens only hits and unclear results are named; the others gave an inactive call (follow-up assays come after a bar, where shown); ! = a repeat was not active. Sampled rows, rich in hits. Any-hit rate of the full collection: about 1.5%.

COc1ccc(S(=O)(=O)N[C@@H](Cc2ccc(Cl)cc2)C(=O)N2CC[C@@]3(O)CCCC[C@H]3C2)cc1	none | Myeloid diff inactive | GFP autofluor inactive
CCOC(=O)/C=C1\SCC(=O)N1CC(=O)NC12CC3CC(CC(C3)C1)C2	Myeloid diff MLP active | Myeloid diff inactive | GFP autofluor inactive
CCC(=O)N1CCC1(C)C(=O)Nc1ccc(Cl)c(Cl)c1 (stereo not given)	none (no result: TLR4 MyD88 comp, TLR9-MyD88 block)
Clc1ccc(Cn2ncc3c(N4CCN(c5ccccc5)CC4)ncnc32)cc1	Myeloid diff MLP active (no result: TLR4 MyD88 comp, TLR9-MyD88 block) | Myeloid diff active | GFP autofluor inactive
NS(=O)(=O)c1ccc(NC(=O)CCc2ccccc2)cc1	none | Myeloid diff inactive | GFP autofluor inactive
Cc1ccc(-n2nc(-c3ccccc3)cc2Nc2ccccc2N)cc1	none
O=C1C(=Cc2ccco2)CCCC1=Cc1ccco1	none (no result: TLR4 MyD88 comp) | Myeloid diff inactive | GFP autofluor 19
Cc1cccc(C)c1NC(=O)Nc1cccs1	none | Myeloid diff inactive | GFP autofluor inactive
CC1(C)OC(=O)C2=C(C[C@@H](C3CCCCC3)O[C@H]2c2ccc(Cl)cc2)O1	none (no result: TLR4 MyD88 comp, TLR9-MyD88 block)
CCOC(=O)c1c(C)c(C(=O)NCc2cccs2)c(C)n1C	none | Myeloid diff inactive | GFP autofluor inactive
Cc1cc(C)cc(NC(=O)CCN2CCCC2)c1	Myeloid diff MLP active | Myeloid diff inactive | GFP autofluor inactive
CN1c2ccccc2C(C)(C)C12C=Nc1c(cc(N3CCOCC3)c3ccccc13)O2 (stereo not given)	none
O=C(OCc1cn([C@H]2C[C@H](c3ccccc3)N(Cc3cccs3)C[C@@H]2O)nn1)c1ccccc1	none (no result: TLR4 MyD88 comp)
CCOc1cc(/C=N\Nc2ccc([N+](=O)[O-])cc2)ccc1OCC(=O)Nc1ccc(C)c(C)c1	none (no result: Myeloid diff MLP)
COc1cccc(N2CCN(c3ncnc4c3[nH]c3ccccc34)CC2C)c1 (stereo not given)	none (no result: NOD2 RIPK2 PPI, TLR9-MyD88 block, Myeloid diff MLP)
CCOC(=O)c1ccc(NC(=O)c2nc[nH]c2C(=O)N[C@H](C)CO)cc1	none (no result: TLR4 MyD88 comp)
Cc1ccc(NC2=CC(=O)CC(C)(C)C2)cc1C	none
COc1ccccc1NC(=S)NC1CCCC1	none (no result: TLR4 MyD88 comp)
CC1=[N+](CC(=O)c2ccccc2)CCn2cccc21	Myeloid diff MLP active (no result: TLR9-MyD88 block) | Myeloid diff inactive | GFP autofluor inactive
FC(F)(F)c1ccc(-n2ccnc2)nc1	Myeloid diff MLP active | Myeloid diff inactive | GFP autofluor inactive
CCC(=O)NC(=S)Nc1ccc(NC(=O)c2ccccc2[N+](=O)[O-])cc1	none | Myeloid diff inactive | GFP autofluor inactive
CCCCNC(=O)CCC(=O)Nc1ccc2nc(N3CCC(C)CC3)cc(C)c2c1	none | Myeloid diff inactive | GFP autofluor inactive
CCOC(=O)[C@]12CCCC=C1N(Cc1ccc3c(c1)OCO3)C(=O)[C@H](CC(=O)N1CCCCC1)C2	none (no result: TLR4 MyD88 comp, TLR9-MyD88 block)
CC1CCN(CC2C(=O)O[C@@H]3C[C@@]4(C)CCC[C@H](C)C4=C[C@H]23)CC(C)(C)C1 (stereo not given in full)	none (no result: TLR4 MyD88 comp) | Myeloid diff inactive | GFP autofluor inactive
O=C(c1ccco1)N1CCN(C(=O)C2(S(=O)(=O)c3ccc(Cl)cc3)CC2)CC1	none
Cc1ccc2nc(N(CCCN(C)C)C(=O)c3ccc(S(=O)(=O)N4CCc5ccccc5C4)cc3)sc2c1	none (no result: TLR4 MyD88 comp)
CCOc1ccc(S(=O)(=O)Nc2cc(NS(=O)(=O)c3ccc(OCC)cc3)cc(C(=O)O)c2)cc1	none (no result: TLR4 MyD88 comp)
Cc1c(C(=O)NNC(=S)Nc2ccc(S(N)(=O)=O)cc2)oc2ccccc12	none (no result: TLR4 MyD88 comp) | Myeloid diff inactive | GFP autofluor inactive
COc1ccccc1NC(=O)CN(c1ccccc1)S(=O)(=O)c1ccccc1	none (no result: TLR4 MyD88 comp)
COc1ccccc1NC(=O)CSc1nnc(-c2ccco2)n1Cc1ccco1	none | Myeloid diff inactive | GFP autofluor inactive
COC(=O)CN1C(=O)CSc2ccc(S(=O)(=O)N3CCC(C)CC3)cc21	none (no result: TLR4 MyD88 comp, TLR9-MyD88 block)
COc1ccc(O)cc1CN1CCN(c2ncc(Cc3ccccc3)cn2)CC1	none (no result: TLR4 MyD88 comp, TLR9-MyD88 block)
CCOC(=O)c1ccc(NC(=O)C2CCN(C(=O)c3ccc(OC)c(OC)c3)CC2)cc1	none | Myeloid diff inactive | GFP autofluor inactive
CC1(c2ccccc2)NC(=O)N(CC(=O)Nc2ccc([N+](=O)[O-])cc2)C1=O (stereo not given)	none
Cc1ccc2c(C)c(C(=O)Nc3c(C)n(C)n(-c4ccccc4)c3=O)oc2c1	none
COc1ccc(-c2nnc(SCC(=O)Nc3cc(C)on3)n2C)cc1OC	Myeloid diff MLP active | Myeloid diff inactive | GFP autofluor inactive
O=C(CCSc1nnc2scc(-c3ccccc3)n12)NCc1ccc2c(c1)OCO2	none | Myeloid diff inactive | GFP autofluor inactive
COc1cccc(N=CC=C2OC(C)(C)C(C)(C)O2)c1	none
COc1ccc(CCNS(=O)(=O)c2cccc(S(=O)(=O)N3CCCC3)c2)cc1OC	none
O=C(OCc1ccccc1)N1CCC2CC1c1cc(-c3cc4ccccc4o3)ccc12 (stereo not given)	none (no result: TLR4 MyD88 comp)
CCn1cc(C(=O)NN)c(=O)c2cc(F)c(NC3CCCCC3)cc21	none (no result: TLR4 MyD88 comp) | Myeloid diff inactive | GFP autofluor inactive
COc1ccc(NC(=S)NC(NC(=O)C(C)C)C(Cl)(Cl)Cl)c([N+](=O)[O-])c1 (stereo not given)	Myeloid diff MLP active | Myeloid diff inactive | GFP autofluor inactive
Cc1ccc(S(=O)(=O)N2C[C@H]3n4c(=O)ccc(=O)n4C[C@H](OC(=O)NCc4ccco4)[C@@]3(O)C2)cc1	none (no result: TLR4 MyD88 comp)
O=C(CCC(=O)c1cccs1)NC(c1ccccc1)c1ccccc1	none
CCN(CC)C(=O)C1=C(C)N(CCCN2CCCC2=O)C(=O)C(CC(=O)NCc2ccco2)C1 (stereo not given)	none (no result: TLR4 MyD88 comp) | Myeloid diff inactive | GFP autofluor inactive
CC(C)n1c(-c2ccccc2F)n[nH]c1=S	none | Myeloid diff inactive | GFP autofluor 85
CCc1c(-c2ccccc2F)ncn1Cc1cccc(-c2ccccc2)c1	none (no result: TLR4 MyD88 comp, TLR9-MyD88 block) | Myeloid diff inactive | GFP autofluor inactive
COCCCNC(=O)c1ccc(Cn2c(=O)c3ccccc3n(Cc3ccccc3C#N)c2=O)cc1	Myeloid diff MLP active | Myeloid diff inactive | GFP autofluor inactive
CCOc1ccc(-n2c(C)c3c(C)nnc(C)c3c2C)cc1	none (no result: TLR4 MyD88 comp) | Myeloid diff inactive | GFP autofluor 42
C=CC[n+]1cccc(-c2cc3ccc(C)cc3[nH]2)c1	none (no result: TLR4 MyD88 comp) | Myeloid diff inactive | GFP autofluor inactive
COc1ccc(NC(=O)CC(C)C)c([N+](=O)[O-])c1	none
NS(=O)(=O)c1ccc(NC(=O)CN2CCCc3ccccc32)cc1	Myeloid diff MLP active (no result: TLR4 MyD88 comp) | Myeloid diff inactive | GFP autofluor inactive
COc1cc(/C=C2\SC(=S)N(NC(=O)c3ccc(O)c(OC)c3)C2=O)ccc1O	none (no result: TLR4 MyD88 comp) | Myeloid diff inactive | GFP autofluor 28
C/C(N)=C(/C#N)C(=O)COC(=O)c1cc(C)n(-c2ccc(F)cc2)c1C	Myeloid diff MLP active | Myeloid diff active | GFP autofluor inactive

Screening data from PubChem BioAssay.
